Data published in publication PMC10668032, “Altered binding affinity of SIX1-Q177R correlates with enhanced WNT5A and WNT pathway effector expression in Wilms tumor”.
In all, about 33,000 sequences were measured (“e-score”: median about -0.05, highest 2% from about 0.38 on). The sample holds the highest values, similar sequences and a random draw of the others, so the mix is not that of the screen.

target: T1, SIX1-Q177R homeodomain (human, UniProt Q15475 108-198, Q177R); test: universal protein binding microarray; Universal all-10-mer PBM (8x60K, AMADID 030236), 300 nM GST-tagged protein, Alexa Fluor 488 anti-GST; buffer, salt, pH and temperature not stated (as in Berger); high values mean tight binding; details: protein: ivt; tags: N-terminal GST; dsDNA, one strand shown
T1 sequence: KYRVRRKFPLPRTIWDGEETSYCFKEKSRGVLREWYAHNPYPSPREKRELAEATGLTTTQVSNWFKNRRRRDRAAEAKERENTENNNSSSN
In short: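 Binding was expressed as 8-mer E-scores calculated with the Universal PBM Analysis Suite. The GST-tagged homeodomains, made by in vitro transcription/translation, were applied in duplicate at 300 nM final concentration to universal 'all 10-mer' protein binding microarrays (8×60K format).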

Sequence | binding signal [E-score]
GGTCCGGA | 0.161 ± 0.0425
TCCTTACA | 0.222 ± 0.0176
ACGCCGTG | 0.185 ± 0.00332
CCGACTCG | 0.159 ± 0.0511
GGGGTATA | 0.274 ± 0.0131
CCACACGG | 0.197 ± 0.0212
CCACTGGA | 0.206 ± 0.0185
CCCCCACA | 0.262 ± 0.0205
CTACCCCC | 0.268 ± 0.0213
GTGTGTCA | 0.369 ± 0.0056
CACGTGGG | 0.16 ± 0.0172
GCTGTACA | 0.208 ± 0.0271
GAGTTAAC | 0.171 ± 0.00701
GTCAACAC | 0.38 ± 0.00874
ACTGGGCG | 0.192 ± 0.0152
AATAGTGT | 0.355 ± 0.0289
ATGGATAC | 0.278 ± 0.0318
CGAGTGTA | 0.382 ± 0.0327
CACCACGA | 0.28 ± 0.0196
AACAGGTG | 0.327 ± 0.0196
AACACGTG | 0.371 ± 0.00902
ACACCCTA | 0.4661 ± 0.00184
GCGAGACA | 0.249 ± 0.00462
ATGGTGTA | 0.4792 ± 0.00274
GAACACTA | 0.356 ± 0.0123

Sequence | binding signal [E-score]
AGCGAGTG | 0.268 ± 0.0193
CCACCCCA | 0.267 ± 0.0424
ACATGGGT | 0.209 ± 0.0274
ACACGACC | 0.4169 ± 0.00152
ACCCGGAT | 0.301 ± 0.0466
ATCACACC | 0.442 ± 0.00795
CCGACCCC | 0.24 ± 0.0393
ACACTGCG | 0.383 ± 0.00512
ACCACGTC | 0.182 ± 0.0198
GACGCCGA | 0.174 ± 0.0331
GGCAACAC | 0.4138 ± 0.00188
GGGGTGCA | 0.273 ± 0.0552
ATACACTG | 0.392 ± 0.00512
AGTCAGAG | 0.156 ± 0.0606
TAGTGTGA | 0.258 ± 0.0135
CACCTCTG | 0.2874 ± 0.00224
GTGGTGCA | 0.189 ± 0.00669
CCACACGC | 0.282 ± 0.0206
GTATCCAA | 0.292 ± 0.0191
GGTGCCAA | 0.187 ± 0.0523
AACGGTGC | 0.184 ± 0.0227
CGAAGTAC | 0.174 ± 0.00912
AAACGTGT | 0.303 ± 0.054
AATCGACA | 0.173 ± 0.025
ACACCTTC | 0.46 ± 0.0107

Sequence | binding signal [E-score]
CCGTGTTC | 0.384 ± 0.0141
CGGTGTAA | 0.481 ± 0.0071
AGGGTATG | 0.226 ± 0.0255
CATTTACA | 0.267 ± 0.0374
CCCCAATA | 0.153 ± 0.00289
ATACACAC | 0.315 ± 0.0133
AGACGGTG | 0.23 ± 0.0191
CACTCCGC | 0.256 ± 0.00576
CCTGTGAC | 0.194 ± 0.0117
GAACCCAC | 0.19 ± 0.0124
ACCTTACA | 0.192 ± 0.02
AAGCACAC | 0.276 ± 0.0054
ATCAGACA | 0.204 ± 0.00355
ATCGGCAC | 0.175 ± 0.0126
AAACCCTA | 0.157 ± 0.0426
CTGGTGTC | 0.4826 ± 0.00371
CACTAAAC | 0.195 ± 0.0243
AGGTACTA | 0.1967 ± 0.000601
TAGAGTAA | 0.199 ± 0.00264
GCACCTCA | 0.162 ± 0.0144
GGTGTTAC | 0.474 ± 0.00578
CCGTGTTA | 0.4236 ± 0.00253
CTAAGACA | 0.2225 ± 0.00145
GTGTCCTA | 0.4 ± 0.0124
AGATACCA | 0.192 ± 0.0243

Sequence | binding signal [E-score]
AAGAGGTG | 0.368 ± 0.00802
GGGTGTGA | 0.429 ± 0.0152
ACAGTGTA | 0.381 ± 0.0259
ACACGGAG | 0.369 ± 0.00835
CATACCCC | 0.205 ± 0.0264
AACGGACA | 0.278 ± 0.00733
GGGGTTAC | 0.261 ± 0.0216
ACCCCTGC | 0.235 ± 0.0269
ATGTACAC | 0.435 ± 0.00667
AAGGGGTA | 0.2871 ± 0.000587
ATTCACTC | 0.151 ± 0.0349
GGTGTGGA | 0.369 ± 0.0214
AAAGAGTG | 0.186 ± 0.0198
CGACACTA | 0.41 ± 0.00325
CACGACCC | 0.32 ± 0.0093
CTAGCACC | 0.203 ± 0.0347
CGGTATCA | 0.312 ± 0.00867
ACACCGCC | 0.4737 ± 0.0034
ACCCGGGT | 0.377 ± 0.0131
ACACTGTG | 0.381 ± 0.0114
GAGTGTCA | 0.45 ± 0.0122
GGTGTCAA | 0.49013 ± 0.000481
AAGACACT | 0.3744 ± 0.00267
CATGATAC | 0.287 ± 0.0236
GTGTTGAA | 0.396 ± 0.00711

Sequence | binding signal [E-score]
ACACGGCT | 0.3983 ± 0.00124
CACCTCTA | 0.295 ± 0.0114
GTCTAACA | 0.204 ± 0.0271
ACCTACAC | 0.4302 ± 0.00419
CCTGTGTA | 0.192 ± 0.0408
CTGTGCAC | 0.216 ± 0.0216
ATAGAGTC | 0.202 ± 0.0331
AACACTAA | 0.336 ± 0.0111
CGGTATCC | 0.325 ± 0.00938
GACCCCGC | 0.248 ± 0.0275
ACACGTAA | 0.323 ± 0.00431
AACACAGT | 0.158 ± 0.0584
GGGTTTTA | 0.163 ± 0.0227
AGGACACC | 0.4835 ± 0.000969
ACCAGTGA | 0.189 ± 0.0202
GATCCCTA | 0.24 ± 0.0333
AGGCAGGA | 0.158 ± 0.0089
ACAACACA | 0.232 ± 0.0598
ACGCCCCC | 0.19 ± 0.00645
TAACGCCA | 0.16 ± 0.00152
GAGGTATC | 0.337 ± 0.00525
AATCCACA | 0.155 ± 0.0214
GGAGTCAA | 0.2 ± 0.0177
CGTGTTCA | 0.4087 ± 0.0026
CGATACAC | 0.402 ± 0.0188

Sequence | binding signal [E-score]
CGGAGTGA | 0.216 ± 0.008
CAGTGTGA | 0.306 ± 0.0246
AAACACGG | 0.3488 ± 0.00234
GTTCGGTA | 0.156 ± 0.0218
GCGGAGTA | 0.241 ± 0.0385
GGCGTACA | 0.283 ± 0.0225
GCATAAAC | 0.184 ± 0.0176
GGGGTCAA | 0.253 ± 0.0228
AGACACCG | 0.468 ± 0.0126
GACACTGC | 0.4326 ± 0.00138
AGTGTCAG | 0.4435 ± 0.00254
AGCGCGGG | 0.2629 ± 0.0007
ATAGTGTC | 0.3846 ± 0.00175
CCCCGACA | 0.324 ± 0.012
CGGTGATC | 0.163 ± 0.0497
GCACCGAC | 0.225 ± 0.017
GTGTGTAA | 0.337 ± 0.0168
AGGTGTCC | 0.464 ± 0.0052
ATAAGCAC | 0.166 ± 0.0125
AGCACCCA | 0.159 ± 0.0296
GTGTCGGA | 0.454 ± 0.0132
CACGACGG | 0.182 ± 0.0214
GAAGGGTA | 0.169 ± 0.0222
ACACACGA | 0.251 ± 0.0465
GTGTATCA | 0.392 ± 0.0104

Sequence | binding signal [E-score]
CGCATTGC | 0.166 ± 0.0234
ACCAGACA | 0.234 ± 0.0203
ACCATCCA | 0.215 ± 0.0116
CACTCGAC | 0.211 ± 0.00795
ACTCCGCA | 0.225 ± 0.0283
TACCAACA | 0.167 ± 0.0345
CGCCGACA | 0.209 ± 0.0201
AAGACACA | 0.174 ± 0.0361
CACCGGTC | 0.21 ± 0.00979
GACACCAC | 0.489 ± 0.00507
CACTCATA | 0.195 ± 0.0111
CACGGGAC | 0.163 ± 0.0415
CCCCTGAG | 0.16 ± 0.00444
CCCCTCGA | 0.23 ± 0.0411
CACCTTGC | 0.258 ± 0.0162
GCACGACC | 0.255 ± 0.00765
GACGACAC | 0.429 ± 0.0137
CACACTGA | 0.208 ± 0.0349
ATATACCG | 0.15 ± 0.0185
ACCTAGGT | 0.157 ± 0.0301
CACCTTAC | 0.248 ± 0.036
GGGTTAAA | 0.214 ± 0.0192
CACGCCTG | 0.202 ± 0.0125
